# Among all 220,000 compounds or so, about 1,100 (0.5%) were called active. The sample holds actives, similar compounds and a random draw of the others, so the mix is not that of the screen.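 Rule for the calls: active = inhibition above about 30% (limit read from the data); inactive = the rest.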
# Target: Neutrophil cytosol factor 1 (Homo sapiens) (UniProt P14598)
# Assay: blockers of p47phox binding to p22phox – biochemical, uHTS, NADPH oxidase regulatory subunit, primary screen (AID 1274);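 note: 0% = p47phox with labelled peptide and 100% = labelled peptide alone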
# Details: p47phox/p22phox peptide binding, fluorescence polarization, 2 h; at 24.7 µM; stronger effect = higher value
# Chain of Neutrophil cytosol factor 1 (Homo sapiens) (P14598 whole entry, looked up): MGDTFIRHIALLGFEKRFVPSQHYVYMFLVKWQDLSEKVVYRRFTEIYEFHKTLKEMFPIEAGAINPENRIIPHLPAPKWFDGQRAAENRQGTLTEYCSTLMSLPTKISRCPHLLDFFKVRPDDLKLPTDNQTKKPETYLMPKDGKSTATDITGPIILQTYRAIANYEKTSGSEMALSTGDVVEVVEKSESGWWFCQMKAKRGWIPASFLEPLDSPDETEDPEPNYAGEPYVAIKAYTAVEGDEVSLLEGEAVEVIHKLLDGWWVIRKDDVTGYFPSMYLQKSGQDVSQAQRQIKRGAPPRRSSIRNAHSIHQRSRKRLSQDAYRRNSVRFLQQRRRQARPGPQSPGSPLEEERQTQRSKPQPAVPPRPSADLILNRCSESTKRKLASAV
row,SMILES,inhibition
1,CCc1ccccc1NC(=O)CSc1nnc(CCNC(=O)OC(C)(C)C)o1,-6.69% (inactive)
2,c1csc(-c2nnc(COc3ncnc4sccc34)o2)c1,-9.61% (inactive)
3,O=C(Nc1ccccc1N1CCOCC1)c1csc2c1CCCC2,-2.28% (inactive)
4,NC(N)=N/N=C/c1ccc(Cl)c([N+](=O)[O-])c1,3.52% (inactive)
5,COc1ccc(F)cc1S(=O)(=O)N1CCCCC1,-2.33% (inactive)
6,CC(C)CNC(=O)COC(=O)c1ccccc1OCC(=O)Nc1ccc(Br)cc1,0.42% (inactive)
7,Cc1cc(=O)[nH]c(SCC(=O)N2c3ccccc3CC2C)n1 (configuration not stated),42.8% (active)
8,Cn1cnnc1SCC(=O)Nc1ccc(N2CCOCC2)cc1,50% (active)
9,O=C(c1cnn2ccccc12)N1CCc2ccccc21,-1.85% (inactive)
10,O=C(O)CCC(=O)Nc1ccc(N2CCOCC2)cc1,-1.84% (inactive)
11,CC(C)Oc1ccc(C(=O)Nc2cc(=O)n(C)c(=O)n2C)cc1,-14% (inactive)
12,COc1ccc(NC(=S)SC)cc1OC,-0.91% (inactive)
13,Cc1c(C(=O)N(Cc2ccccc2)Cc2cccnc2)cnn1-c1ccc(F)cc1,-0.45% (inactive)
14,CN1CCN(S(=O)(=O)c2ccc(NC(=S)NC(=O)C3CC3)cc2)CC1,5.87% (inactive)
15,COCCN1C=C2C(=O)C(C)(OC(=O)C3CCCC3)C(=O)C=C2C=C1c1ccsc1 (configuration not stated),0.87% (inactive)
16,OC(CNCc1ccc2c(c1)OCO2)COc1ccccc1 (configuration not stated),-9.52% (inactive)
17,O=c1[nH]c(=S)[nH]c2[nH]c(=S)[nH]c12,32.1% (active)
18,Cc1ccc(S(=O)(=O)NNC(=S)NC(C)(C)C)cc1,-8.25% (inactive)
19,COC(=O)c1sc(NC(=S)NC(=O)c2ccc(C)cc2)nc1C,-24.1% (inactive)
20,Cc1ccnc(NS(=O)(=O)c2ccc(NC(=O)c3ccc(S(=O)(=O)N4CCOCC4)cc3)cc2)n1,-8.81% (inactive)
21,Cc1cc(C)c2nc3nc(C)cc(C)c3c(N)c2c1,35.3% (active)
22,O=C(Nc1ccc(S(=O)(=O)N2CCOCC2)cc1)c1ccc2ncsc2c1,-9.71% (inactive)
23,O=C(CN1C(=O)/C(=C\c2ccc(C(F)(F)F)cc2)Sc2ccccc21)NCc1ccco1,-2.69% (inactive)
24,O=C(Nc1ccc(S(=O)(=O)Nc2ncccn2)cc1)c1cncc(Br)c1,-1.88% (inactive)
25,CN1CCN(CCCCOc2ccccc2-c2ccccc2)CC1,-0.29% (inactive)

row,SMILES,inhibition
1,CC(=O)c1c(C)[nH]c(C(=O)Nc2cc(S(=O)(=O)N(C)C)ccc2C)c1C,-11.1% (inactive)
2,COc1cccc2c1OCC(CN1CCN(C3CCCCC3)C(CCO)C1)=C2 (configuration not stated),-0.19% (inactive)
3,CCCNC(=S)N1CCCC(c2nc3ccccc3[nH]2)C1 (configuration not stated),-3.87% (inactive)
4,O=[N+]([O-])c1ccc(N=Cc2c(O)ccc3ccccc23)cc1,64.5% (active)
5,Cc1ccc2nc(-c3cccc(Br)c3)cc(C(=O)Nn3cnnc3)c2c1,-7.35% (inactive)
6,CC(=O)NC(CC(=O)Nc1nccs1)c1ccccc1 (configuration not stated),1.69% (inactive)
7,O=S(=O)(NN=C1CCCCCCC1)c1ccc(Br)cc1,-8.52% (inactive)
8,O=C1CC(c2ccccc2)=NN1c1ccc([N+](=O)[O-])cc1,-0.56% (inactive)
9,COc1ccc(-c2noc(-c3cccc(OC)c3OC)n2)cc1OC,-9.37% (inactive)
10,COCCOC(=O)c1sc(=S)n(CCOC)c1N,46.2% (active)
11,O=[N+]([O-])C(=c1ccc2c(c1)N1C3=C(CCCC3)CC3CCCCC31N=2)[N+](=O)[O-] (configuration not stated),32.3% (active)
12,Cc1nc2ncnn2c(C)c1CCC(=O)N1CCN(C(=O)c2ccco2)CC1,2.67% (inactive)
13,CCc1ccc[n+](-c2nc([O-])sc2C=O)c1,-6.22% (inactive)
14,O=S1(=O)CC/C(=N\Nc2ccc(F)cc2)c2ccsc21,-3.38% (inactive)
15,CSCCNCc1cn(-c2ccc(F)cc2F)nc1-c1ccccc1C,30.6% (active)
16,O=C(Nc1ccccc1)O/N=C1/CCCc2occc21,-10.7% (inactive)
17,CCN(CC)CC(=O)c1c[nH]c2ccc(OC)cc12,68.2% (active)
18,CC1(OC(=O)CCc2ccccc2)C(=O)C=C2C=C(c3ccc(C#N)cc3)N(CCc3ccccn3)C=C2C1=O (configuration not stated),32.3% (active)
19,O=P(O)(CN1CCCCCC1)C1Cc2ccccc2C1,-16.2% (inactive)
20,Cc1ccccc1CSc1nnc(CCCCCNC(=O)OC(C)(C)C)o1,-9.1% (inactive)
21,CN1/C(=C\C=C2\N=C(c3ccc(F)cc3)OC2=O)C(C)(C)c2ccccc21,149% (active)
22,O=C(COc1ccc2oc3c(c2c1)CCCC3)Nc1ccccn1,178% (active)
23,CC(=O)Nc1nc(C)c(-c2csc(Nc3ccc(S(N)(=O)=O)cc3)n2)s1,-21.6% (inactive)
24,CCN(C(=O)CN1CCN(Cc2ccccc2)CC1)c1c(N)n(Cc2ccccc2)c(=O)[nH]c1=O,-14.8% (inactive)
25,CC(C)N(C(=O)Cn1cc(SCC(=O)N2CCCC2)c2ccccc21)C(C)C,-1.84% (inactive)

row,SMILES,inhibition
1,O=C(NCCc1c[nH]c2ccccc12)C(=O)NCC1CCCO1 (configuration not stated),-9.36% (inactive)
2,Cn1c(=O)c([N+](=O)[O-])c(Oc2ccccc2)c2ccccc21,0.11% (inactive)
3,Nc1nnnn1/N=C/c1cccs1,-3.56% (inactive)
4,CC(=O)OCc1cc(=O)n(C)c(=O)n1C,38.7% (active)
5,COc1ccc(SCCN2CCN(CC(C)C)CCC2=O)cc1,-5.09% (inactive)
6,CC1=C/C(=N\S(=O)(=O)c2ccccc2)C(C(C)C)=CC1=O,-6.28% (inactive)
7,COC(=O)[C@H](Cc1ccccc1)NC(=O)Nc1ccc(OC)cc1,-13.5% (inactive)
8,CC(C)Oc1ccc(CC(=O)NNC(=S)Nc2ccc(Br)cc2)cc1,-4.65% (inactive)
9,O=C(O)COc1ccc(-c2nccc(-c3cccs3)n2)cc1,-0.51% (inactive)
10,CC(=O)NCCn1c(SCC(=O)Nc2ccc(C)cc2)nc2ccccc2c1=O,1.49% (inactive)
11,S=c1[nH]nc(NCCc2ccccc2)s1,35.4% (active)
12,CCOC(=O)CC1C(=O)NCCN1c1nc2c(C)cccn2c(=O)c1/C=C1\SC(=S)N(C(C)CC)C1=O (configuration not stated),-73.3% (inactive)
13,CCn1c(SCC(=O)N/N=C/c2ccncc2)nc2ccccc21,3.59% (inactive)
14,O=C1/C(=C/c2coc3ccc(O)cc3c2=O)SC(=S)N1c1ccccc1,-31.6% (inactive)
15,C=CCOc1c(Br)cc(/C=N\n2nnnc2N)cc1OC,2.05% (inactive)
16,O=C(Nc1ccc(Br)cn1)C1CCN(S(=O)(=O)c2cccs2)CC1,-5.24% (inactive)
17,COc1ccc2[nH]c3ccc(OC)cc3c2c1,-9.23% (inactive)
18,Cc1cc(C)n(Cc2cnc(N3CCOCC3)s2)n1,-9.55% (inactive)
19,Cc1cc(N2C(=O)C(=O)/C(=C(/O)c3ccc(Cl)cc3)C2c2cccc(Br)c2)no1 (configuration not stated),-12.5% (inactive)
20,CC1=NN(C(=O)c2ccc(Br)cc2)C(O)(c2ccccc2)C1 (configuration not stated),40.2% (active)
21,Cc1ccc(S(=O)(=O)N(c2cccc(C)c2)C2CCS(=O)(=O)C2)cc1 (configuration not stated),-5.65% (inactive)
22,CCN(CC)CCCN=Cc1c(O)n(-c2ccc(C)cc2)c(=O)c2ccccc12,111% (active)
23,COc1ccc(NC(=O)COC(=O)c2ccncc2)c(OC)c1,-5.21% (inactive)
24,Cc1ccc2cc(CN(c3ccc(C)c(C)c3)S(C)(=O)=O)c(=O)[nH]c2c1,-7.6% (inactive)
25,Cc1ccc(S(=O)(=O)N(CC(=O)NN=C2CCN(C)CC2)c2ccc(F)cc2)cc1,37.2% (active)

row,SMILES,inhibition
1,S=c1[nH]nc(Nc2ccccc2)s1,6.03% (inactive)
2,CC(C)CCN1NC2(CCC(C)CC2)NC1=S (configuration not stated),-4.38% (inactive)
3,CCNC(=O)CN(c1ccc(C)cc1)S(=O)(=O)c1ccc(SC)cc1,-7.61% (inactive)
4,CC(=O)NCCc1ccc(S(=O)(=O)N(C)C2CCS(=O)(=O)C2)cc1 (configuration not stated),32.2% (active)
5,CCOC(=O)C1(O)CC(C)=NN1C(=O)c1cccc(Br)c1 (configuration not stated),-4.11% (inactive)
6,CCOc1ccc2nc(C(=O)N3CCCC(C)C3)sc2c1 (configuration not stated),-1.85% (inactive)
7,Cc1ccnc(N2CCC(C(=O)NC3CCCCCC3)CC2)n1,-2.85% (inactive)
8,Cc1nn(Cc2ccccc2)c(C)c1C(=O)NCCN1C(=O)S/C(=C\c2ccc(F)cc2)C1=O,19.6% (inactive)
9,Oc1c(C=Nc2cccc3nsnc23)ccc2ccccc12,-51.3% (inactive)
10,C=CCN1CC(C)/C(=N\O)CC1C (configuration not stated),-0.6% (inactive)
11,O=c1[nH]c2ccccc2n2c(-c3ccccc3)nnc12,69.6% (active)
12,N=C(N)SCc1cccc2ccccc12,-8.51% (inactive)
13,CCOc1ccc(-n2c(O)c(/C=N/Nc3nnc(C)c(=O)[nH]3)c3ccccc3c2=O)cc1,-44.3% (inactive)
14,CN1/C(=C\C(=O)c2cccnc2Cl)C(C)(C)c2ccccc21,-37.8% (inactive)
15,Cc1cccc(N2CC(C)Cn3c2nc2c3c(=O)n(CC(=O)OCc3ccccc3)c(=O)n2C)c1 (configuration not stated),-39.9% (inactive)
16,O=C(Cc1c(F)cccc1Cl)Nc1ncc([N+](=O)[O-])s1,-2.51% (inactive)
17,O=c1[nH]c2cccnc2n1-c1ccc([N+](=O)[O-])cc1,3.76% (inactive)
18,COc1ccc(C(=O)N(Cc2ccc(N(C)C)cc2)C2CCS(=O)(=O)C2)cc1 (configuration not stated),-10.9% (inactive)
19,COc1ccccc1OCCNC(=O)c1cc([N+](=O)[O-])cc([N+](=O)[O-])c1,5.08% (inactive)
20,O=C(/C=C/c1ccccc1)Nc1nnc(SCC(=O)c2ccc3ccccc3c2)s1,-19.6% (inactive)
21,Cc1nc2nc(C)c(CCC(=O)N3CCN(c4ccccc4)CC3)c(C)n2n1,37.8% (active)
22,Cc1cc(C)c2nc(SCCC#N)nc(C)c2c1,1.52% (inactive)
